These results are taken from publication PMC7862700, “An all-to-all approach to the identification of sequence-specific readers for epigenetic DNA modifications on cytosine”.

Holding throughout (assay): DAPPL (digital affinity profiling via proximity ligation, sequencing); 10 mM Tris-HCl pH 7.5, 50 mM NaCl, 1 mM DTT, 4% glycerol, room temperature, 30 min; GST-TFs on glutathione beads, 16-mer random dsDNA library, 0.1% formaldehyde crosslink after washing; high values mean tight binding
The target in one assay is T1, FEV (Homo sapiens, UniProt Q99581 1-238).
T1 sequence: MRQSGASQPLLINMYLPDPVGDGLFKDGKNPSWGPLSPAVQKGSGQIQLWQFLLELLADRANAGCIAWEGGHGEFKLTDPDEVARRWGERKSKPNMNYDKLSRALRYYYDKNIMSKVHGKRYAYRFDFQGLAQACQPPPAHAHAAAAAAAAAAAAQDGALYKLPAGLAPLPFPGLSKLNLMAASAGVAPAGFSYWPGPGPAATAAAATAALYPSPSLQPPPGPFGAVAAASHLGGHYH
The settings on record: protein: recombinant; tags: N-terminal GST; dsDNA, one strand shown. Summed up:
(§1)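 Pools of DNA-barcoded human transcription factors, expressed in yeast as GST fusions on glutathione beads and combined with a tag-only sample, were incubated with 200 nmole of a 16-mer random double-stranded DNA library. Incubation took 30 min at room temperature in Tris/NaCl/DTT/glycerol buffer and was followed by washing, 0.1% formaldehyde crosslinking, proximity ligation (BsaI/T4 ligase, 1 h, 37 °C), PCR amplification and sequencing on an Illumina NextSeq500. Binding signal is the ratio of a hexamer's read frequency for a factor to its frequency for the tag-only sample.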

In the next assay the target is ETV5 (Homo sapiens, UniProt P41161 1-510). The settings on record: protein: recombinant; tags: N-terminal GST; dsDNA, one strand shown. The method, boiled down: as §1
For the next assay, the target named is HSF1 (Homo sapiens, UniProt Q00613 1-529). The settings on record: protein: recombinant; tags: N-terminal GST; chain copies: 3; dsDNA, one strand shown. Summed up:
as §1

The next assay addresses T2, SPIC (Homo sapiens, UniProt Q8N5J4 1-248).
T2 sequence: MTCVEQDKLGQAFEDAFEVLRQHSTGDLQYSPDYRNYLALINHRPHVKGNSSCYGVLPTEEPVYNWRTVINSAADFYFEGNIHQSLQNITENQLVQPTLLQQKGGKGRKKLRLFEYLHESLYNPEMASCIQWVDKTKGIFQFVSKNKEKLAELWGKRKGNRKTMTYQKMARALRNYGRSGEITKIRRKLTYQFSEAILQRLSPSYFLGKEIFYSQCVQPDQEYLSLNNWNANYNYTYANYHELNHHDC
The settings on record: protein: recombinant; tags: N-terminal GST; dsDNA, one strand shown. Summed up: as §1

Another assay has as its target ELF4 (Homo sapiens, UniProt Q99607 1-663). Particulars: protein: recombinant; tags: N-terminal GST; dsDNA, one strand shown. Summed up:
as §1

The target of a further assay is T3, ELK4 (Homo sapiens, UniProt P28324-2 1-405).
T3 sequence: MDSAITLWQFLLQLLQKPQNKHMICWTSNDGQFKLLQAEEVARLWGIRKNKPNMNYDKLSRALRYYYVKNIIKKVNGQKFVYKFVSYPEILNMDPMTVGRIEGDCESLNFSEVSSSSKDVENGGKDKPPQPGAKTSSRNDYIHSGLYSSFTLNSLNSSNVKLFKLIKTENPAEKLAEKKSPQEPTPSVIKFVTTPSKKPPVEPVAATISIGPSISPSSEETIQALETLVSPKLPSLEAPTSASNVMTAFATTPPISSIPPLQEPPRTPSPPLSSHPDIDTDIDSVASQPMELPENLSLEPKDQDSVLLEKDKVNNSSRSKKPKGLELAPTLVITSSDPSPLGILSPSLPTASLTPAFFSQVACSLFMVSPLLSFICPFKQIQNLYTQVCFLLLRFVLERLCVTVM
The settings on record: protein: recombinant; tags: N-terminal GST; dsDNA, one strand shown. The method, boiled down: as §1

A further assay has as its target T4, ETV2 (Homo sapiens, UniProt O00321 1-342).
T4 sequence: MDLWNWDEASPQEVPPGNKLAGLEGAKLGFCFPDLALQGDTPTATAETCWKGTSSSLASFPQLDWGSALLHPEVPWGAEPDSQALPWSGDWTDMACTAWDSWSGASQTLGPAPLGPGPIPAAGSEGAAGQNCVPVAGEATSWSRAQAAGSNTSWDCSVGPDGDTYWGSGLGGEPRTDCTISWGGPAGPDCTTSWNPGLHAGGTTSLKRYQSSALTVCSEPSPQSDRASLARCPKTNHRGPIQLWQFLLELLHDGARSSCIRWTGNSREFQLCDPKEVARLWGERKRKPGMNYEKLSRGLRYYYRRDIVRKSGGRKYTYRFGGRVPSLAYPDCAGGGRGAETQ
Particulars: protein: recombinant; tags: N-terminal GST; dsDNA, one strand shown. The method, boiled down:
as §1

The target of another assay is T5, ELF3 (Homo sapiens, UniProt P78545 1-371).
T5 sequence: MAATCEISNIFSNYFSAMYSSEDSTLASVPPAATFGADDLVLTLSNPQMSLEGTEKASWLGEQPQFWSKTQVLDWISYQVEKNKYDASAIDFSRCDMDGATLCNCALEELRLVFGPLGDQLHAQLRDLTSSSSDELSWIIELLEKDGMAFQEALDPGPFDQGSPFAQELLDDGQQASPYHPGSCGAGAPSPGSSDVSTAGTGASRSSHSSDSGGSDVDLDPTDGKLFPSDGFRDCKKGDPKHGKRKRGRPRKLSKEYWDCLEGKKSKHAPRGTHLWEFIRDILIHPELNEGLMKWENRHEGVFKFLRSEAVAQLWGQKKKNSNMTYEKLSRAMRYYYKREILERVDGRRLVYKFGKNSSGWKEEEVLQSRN
The settings on record: protein: recombinant; tags: N-terminal GST; dsDNA, one strand shown. The method, boiled down: as §1

A further assay addresses CRX (Homo sapiens, UniProt O43186 1-299). The settings on record: protein: recombinant; tags: N-terminal GST; dsDNA, one strand shown. Summed up:
as §1

The target of another assay is ETV1 (Homo sapiens, UniProt P50549 1-477). The settings on record: protein: recombinant; tags: N-terminal GST; dsDNA, one strand shown. The method, boiled down:
as §1

The next assay addresses T6, ERF (Homo sapiens, UniProt P50548 1-548).
T6 sequence: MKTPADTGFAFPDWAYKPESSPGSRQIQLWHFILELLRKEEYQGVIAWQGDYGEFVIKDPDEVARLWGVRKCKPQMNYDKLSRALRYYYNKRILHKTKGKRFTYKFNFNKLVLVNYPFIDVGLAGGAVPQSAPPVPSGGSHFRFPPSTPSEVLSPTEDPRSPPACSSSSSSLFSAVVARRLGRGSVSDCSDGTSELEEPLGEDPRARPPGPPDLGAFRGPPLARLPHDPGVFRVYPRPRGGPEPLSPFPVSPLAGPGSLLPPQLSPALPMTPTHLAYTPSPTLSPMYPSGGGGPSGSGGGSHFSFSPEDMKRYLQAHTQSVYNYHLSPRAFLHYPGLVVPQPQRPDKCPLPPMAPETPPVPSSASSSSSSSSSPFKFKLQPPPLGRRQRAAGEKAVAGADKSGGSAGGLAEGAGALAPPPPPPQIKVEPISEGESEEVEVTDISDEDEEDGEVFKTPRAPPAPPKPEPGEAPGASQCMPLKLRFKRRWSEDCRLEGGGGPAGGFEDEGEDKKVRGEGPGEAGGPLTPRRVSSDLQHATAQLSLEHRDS
Particulars: protein: recombinant; tags: N-terminal GST; dsDNA, one strand shown. Summed up: as §1

A further assay deals with T7, ETV3L (Homo sapiens, UniProt Q6ZN32 1-361).
T7 sequence: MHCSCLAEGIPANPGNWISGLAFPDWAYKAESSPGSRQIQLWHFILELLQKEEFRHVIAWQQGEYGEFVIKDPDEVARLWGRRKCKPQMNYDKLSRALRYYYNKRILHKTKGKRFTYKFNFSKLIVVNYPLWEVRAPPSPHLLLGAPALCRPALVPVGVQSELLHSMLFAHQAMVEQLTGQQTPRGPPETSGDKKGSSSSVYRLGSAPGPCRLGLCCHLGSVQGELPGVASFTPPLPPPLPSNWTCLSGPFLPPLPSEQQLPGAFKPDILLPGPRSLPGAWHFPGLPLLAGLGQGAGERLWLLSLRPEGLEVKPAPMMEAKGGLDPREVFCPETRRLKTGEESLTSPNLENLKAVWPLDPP
Particulars: protein: recombinant; tags: N-terminal GST; dsDNA, one strand shown. Summed up:
as §1

The next assay addresses T8, ETS2 (Homo sapiens, UniProt P15036 1-469).
T8 sequence: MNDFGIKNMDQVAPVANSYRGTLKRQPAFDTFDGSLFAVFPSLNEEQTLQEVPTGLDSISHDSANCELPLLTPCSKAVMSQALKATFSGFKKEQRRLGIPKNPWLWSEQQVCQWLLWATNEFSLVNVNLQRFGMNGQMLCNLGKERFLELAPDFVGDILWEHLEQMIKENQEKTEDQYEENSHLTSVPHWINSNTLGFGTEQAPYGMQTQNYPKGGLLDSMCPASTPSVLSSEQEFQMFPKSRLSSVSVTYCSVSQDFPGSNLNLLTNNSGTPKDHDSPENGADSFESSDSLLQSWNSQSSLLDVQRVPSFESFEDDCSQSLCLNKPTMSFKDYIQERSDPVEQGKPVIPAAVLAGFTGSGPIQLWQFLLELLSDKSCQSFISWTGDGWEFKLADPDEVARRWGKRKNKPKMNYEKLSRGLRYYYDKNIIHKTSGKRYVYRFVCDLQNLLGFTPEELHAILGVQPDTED
The settings on record: protein: recombinant; tags: N-terminal GST; dsDNA, one strand shown. The method, boiled down:
as §1

A further assay concerns the target T9, SPDEF (Homo sapiens, UniProt O95238 1-335).
T9 sequence: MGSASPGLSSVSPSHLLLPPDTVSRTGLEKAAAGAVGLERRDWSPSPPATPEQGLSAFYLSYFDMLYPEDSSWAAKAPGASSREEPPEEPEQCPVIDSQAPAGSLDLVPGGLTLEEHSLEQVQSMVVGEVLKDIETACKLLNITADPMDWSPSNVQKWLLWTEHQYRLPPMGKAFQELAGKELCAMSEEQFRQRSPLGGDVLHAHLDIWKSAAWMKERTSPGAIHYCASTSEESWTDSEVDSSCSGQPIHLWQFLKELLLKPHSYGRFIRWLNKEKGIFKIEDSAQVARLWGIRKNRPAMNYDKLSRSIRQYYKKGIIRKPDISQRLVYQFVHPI
The settings on record: protein: recombinant; tags: N-terminal GST; dsDNA, one strand shown. Summed up: as §1

The target in another assay is T10, ETV7 (Homo sapiens, UniProt Q9Y603 1-341).
T10 sequence: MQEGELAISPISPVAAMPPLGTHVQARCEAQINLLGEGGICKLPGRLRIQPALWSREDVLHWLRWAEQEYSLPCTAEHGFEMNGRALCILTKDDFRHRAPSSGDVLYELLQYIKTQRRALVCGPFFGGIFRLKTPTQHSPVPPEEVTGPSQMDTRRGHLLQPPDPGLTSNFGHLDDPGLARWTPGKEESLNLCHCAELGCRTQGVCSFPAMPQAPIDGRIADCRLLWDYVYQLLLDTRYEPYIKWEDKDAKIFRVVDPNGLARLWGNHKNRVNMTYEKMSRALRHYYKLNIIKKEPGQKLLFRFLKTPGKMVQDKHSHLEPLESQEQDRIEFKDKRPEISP
The settings on record: protein: recombinant; tags: N-terminal GST; dsDNA, one strand shown. Summed up: as §1

The next assay concerns the target T11, ELF5 (Homo sapiens, UniProt Q9UKW6-2 1-255).
T11 sequence: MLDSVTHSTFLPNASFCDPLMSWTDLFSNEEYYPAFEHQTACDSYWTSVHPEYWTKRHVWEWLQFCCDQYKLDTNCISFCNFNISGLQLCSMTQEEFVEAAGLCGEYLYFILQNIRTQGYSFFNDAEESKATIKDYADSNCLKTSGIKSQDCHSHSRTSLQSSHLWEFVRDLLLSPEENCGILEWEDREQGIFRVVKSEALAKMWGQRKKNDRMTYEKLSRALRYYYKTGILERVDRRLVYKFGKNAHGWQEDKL
The settings on record: protein: recombinant; tags: N-terminal GST; dsDNA, one strand shown. The method, boiled down: as §1

For the next assay, the target named is T12, ETV3 (Homo sapiens, UniProt P41162-2 1-143).
T12 sequence: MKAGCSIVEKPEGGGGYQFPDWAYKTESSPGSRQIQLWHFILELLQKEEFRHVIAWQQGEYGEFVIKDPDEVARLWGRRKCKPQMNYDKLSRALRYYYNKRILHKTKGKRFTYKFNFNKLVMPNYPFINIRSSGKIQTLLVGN
Particulars: protein: recombinant; tags: N-terminal GST; dsDNA, one strand shown. The method, boiled down:
as §1

A further assay addresses ETV6 (Homo sapiens, UniProt P41212 1-452). Particulars: protein: recombinant; tags: N-terminal GST; dsDNA, one strand shown. The method, boiled down: as §1

Chain of ELF4 (Q99607 whole entry): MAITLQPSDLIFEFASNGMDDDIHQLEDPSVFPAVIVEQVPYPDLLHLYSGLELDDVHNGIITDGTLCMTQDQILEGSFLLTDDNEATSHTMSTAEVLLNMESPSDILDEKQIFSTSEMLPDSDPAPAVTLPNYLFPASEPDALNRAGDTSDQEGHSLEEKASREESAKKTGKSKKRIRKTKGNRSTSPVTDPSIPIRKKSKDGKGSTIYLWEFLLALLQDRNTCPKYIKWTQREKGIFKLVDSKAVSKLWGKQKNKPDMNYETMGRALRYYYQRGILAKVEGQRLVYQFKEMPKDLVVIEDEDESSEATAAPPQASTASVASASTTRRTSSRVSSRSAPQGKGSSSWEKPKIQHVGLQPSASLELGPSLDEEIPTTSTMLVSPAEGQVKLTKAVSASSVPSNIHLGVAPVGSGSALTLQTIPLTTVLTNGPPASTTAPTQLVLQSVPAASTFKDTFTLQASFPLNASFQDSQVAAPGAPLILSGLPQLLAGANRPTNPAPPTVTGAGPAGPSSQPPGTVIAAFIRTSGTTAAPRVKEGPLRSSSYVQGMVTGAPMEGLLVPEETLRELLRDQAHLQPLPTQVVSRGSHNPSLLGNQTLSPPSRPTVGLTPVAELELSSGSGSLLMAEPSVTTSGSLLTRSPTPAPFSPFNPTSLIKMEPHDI
Chain of CRX (O43186 whole entry): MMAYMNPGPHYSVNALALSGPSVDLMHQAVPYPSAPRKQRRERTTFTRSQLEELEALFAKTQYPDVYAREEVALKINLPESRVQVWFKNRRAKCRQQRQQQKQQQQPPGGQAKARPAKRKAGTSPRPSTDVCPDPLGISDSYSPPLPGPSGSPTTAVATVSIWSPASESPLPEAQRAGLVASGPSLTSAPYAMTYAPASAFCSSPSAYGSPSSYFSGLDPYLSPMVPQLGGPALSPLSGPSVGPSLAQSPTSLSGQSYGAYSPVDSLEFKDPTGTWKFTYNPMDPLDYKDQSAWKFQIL
Chain of ETV1 (P50549 whole entry): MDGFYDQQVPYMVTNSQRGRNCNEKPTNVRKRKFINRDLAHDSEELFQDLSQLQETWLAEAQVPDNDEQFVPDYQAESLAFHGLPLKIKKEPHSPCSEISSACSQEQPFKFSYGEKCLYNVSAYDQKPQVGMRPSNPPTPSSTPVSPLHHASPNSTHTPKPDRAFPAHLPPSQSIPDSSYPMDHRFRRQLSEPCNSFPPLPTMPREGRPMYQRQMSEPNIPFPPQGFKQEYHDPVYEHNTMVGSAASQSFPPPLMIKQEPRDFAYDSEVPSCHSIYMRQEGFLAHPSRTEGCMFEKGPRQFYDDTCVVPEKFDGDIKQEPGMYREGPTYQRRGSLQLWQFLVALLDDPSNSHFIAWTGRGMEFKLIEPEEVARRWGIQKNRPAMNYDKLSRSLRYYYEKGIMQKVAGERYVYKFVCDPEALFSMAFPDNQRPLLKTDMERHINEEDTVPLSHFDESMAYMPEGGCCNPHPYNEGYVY
Chain of ETV6 (P41212 whole entry): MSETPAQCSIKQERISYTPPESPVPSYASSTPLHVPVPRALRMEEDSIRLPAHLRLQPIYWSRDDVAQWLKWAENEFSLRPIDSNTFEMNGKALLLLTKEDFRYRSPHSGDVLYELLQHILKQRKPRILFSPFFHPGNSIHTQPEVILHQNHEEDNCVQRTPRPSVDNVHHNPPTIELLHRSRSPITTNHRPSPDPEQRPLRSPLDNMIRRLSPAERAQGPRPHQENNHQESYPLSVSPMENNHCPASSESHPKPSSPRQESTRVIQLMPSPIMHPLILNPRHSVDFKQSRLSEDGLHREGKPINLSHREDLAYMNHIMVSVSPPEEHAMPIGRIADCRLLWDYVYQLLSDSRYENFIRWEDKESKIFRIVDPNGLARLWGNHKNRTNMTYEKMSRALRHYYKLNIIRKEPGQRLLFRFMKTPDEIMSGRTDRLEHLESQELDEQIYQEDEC
Chain of ETV5 (P41161 whole entry): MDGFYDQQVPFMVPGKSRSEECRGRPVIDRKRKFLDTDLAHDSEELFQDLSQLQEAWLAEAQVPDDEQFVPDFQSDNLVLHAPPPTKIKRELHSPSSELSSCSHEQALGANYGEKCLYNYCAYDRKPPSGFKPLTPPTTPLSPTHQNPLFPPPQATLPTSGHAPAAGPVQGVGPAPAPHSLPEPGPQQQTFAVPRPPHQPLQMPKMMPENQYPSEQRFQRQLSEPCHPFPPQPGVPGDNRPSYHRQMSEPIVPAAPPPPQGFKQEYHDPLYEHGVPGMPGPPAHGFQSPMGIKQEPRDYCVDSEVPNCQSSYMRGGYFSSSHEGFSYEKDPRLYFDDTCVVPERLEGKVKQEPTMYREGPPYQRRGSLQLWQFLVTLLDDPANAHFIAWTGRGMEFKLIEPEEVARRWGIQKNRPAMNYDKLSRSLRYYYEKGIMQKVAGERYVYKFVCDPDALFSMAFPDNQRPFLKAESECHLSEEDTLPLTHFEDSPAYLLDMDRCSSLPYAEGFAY
Chain of HSF1 (Q00613 whole entry): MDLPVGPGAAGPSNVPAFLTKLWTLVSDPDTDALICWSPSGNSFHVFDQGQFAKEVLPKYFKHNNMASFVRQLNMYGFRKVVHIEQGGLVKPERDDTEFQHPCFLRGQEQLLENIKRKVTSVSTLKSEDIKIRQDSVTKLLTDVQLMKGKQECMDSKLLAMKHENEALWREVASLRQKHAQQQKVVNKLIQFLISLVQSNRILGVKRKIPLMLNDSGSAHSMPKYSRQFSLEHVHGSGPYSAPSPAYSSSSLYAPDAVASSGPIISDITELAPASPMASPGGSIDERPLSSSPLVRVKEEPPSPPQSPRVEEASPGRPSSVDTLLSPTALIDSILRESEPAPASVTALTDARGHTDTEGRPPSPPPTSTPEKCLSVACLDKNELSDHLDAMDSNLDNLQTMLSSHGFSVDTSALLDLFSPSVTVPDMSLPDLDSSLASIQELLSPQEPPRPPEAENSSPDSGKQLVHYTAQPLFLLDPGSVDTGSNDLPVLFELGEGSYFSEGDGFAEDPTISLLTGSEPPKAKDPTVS

Consider TATTGA, for which the binding signal in the assay with FEV was 1.1 fold enrichment (6-mer frequency, TF over GST control); in the assay with ETV5, 1.1 fold enrichment (6-mer frequency, TF over GST control); with HSF1 it was 1.14 fold enrichment (6-mer frequency, TF over GST control); with SPIC, 1.2 fold enrichment (6-mer frequency, TF over GST control); with ELF4, 1.17 fold enrichment (6-mer frequency, TF over GST control); with ELK4, 1.17 fold enrichment (6-mer frequency, TF over GST control). The binding signal with ETV2 was 1.14 fold enrichment (6-mer frequency, TF over GST control); in the assay with ELF3, 1.19 fold enrichment (6-mer frequency, TF over GST control); with CRX it was 1.29 fold enrichment (6-mer frequency, TF over GST control); with ETV1, 1.16 fold enrichment (6-mer frequency, TF over GST control); with ERF, 1.12 fold enrichment (6-mer frequency, TF over GST control); with ETV3L it was 1.22 fold enrichment (6-mer frequency, TF over GST control). In addition, the binding signal with ETS2 was 1.12 fold enrichment (6-mer frequency, TF over GST control); in the assay with SPDEF it was 1.17 fold enrichment (6-mer frequency, TF over GST control); with ETV7, 1.14 fold enrichment (6-mer frequency, TF over GST control); with ELF5, 1.11 fold enrichment (6-mer frequency, TF over GST control); with ETV3, 1.19 fold enrichment (6-mer frequency, TF over GST control); with ETV6 it was 1.16 fold enrichment (6-mer frequency, TF over GST control).
